Test results reported in PubChem BioAssay AID1159580 (chemical genetic matrix, 2015).
About 2,000 (36%) of roughly 5,500 compounds were called active. Inconclusive results (about 18%) are left out. Cut-off read from the data, not from the text of the source: active = normalized growth mostly below about 0.91 (no sharp cut-off); inconclusive = no clear call, values can overlap the other calls; inactive = mostly above about 0.92. Some of the results follow.

Test: chemical genetic growth profiling, strain panel (AID 1159580);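 note: tested at 20 µM; growth read once vehicle control cultures reached saturation at 30 °C; 1 = growth at the plate median or of vehicle wells; lower values mean less growth of the strain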
Conditions: S. cerevisiae deletion strains, growth OD
[1] = locus YAR019C, strain CDC15, hits give low values
[2] = locus YBL105C, strain PKC1, hits give low values
[3] = locus YBR135W, strain CKS1, hits give low values
[4] = locus YBR136W, strain MEC1, hits give low values
[5] = locus YBR160W, strain CDC28, hits give low values
[6] = locus YDL017W, strain CDC7, hits give low values
[7] = locus YDL028C, strain MPS1, hits give low values
[8] = locus YDL101C, strain DUN1, hits give low values
[9] = locus YDL108W, strain KIN28, hits give low values
[10] = locus YDL132W, strain cdc53, hits give low values
[11] = locus YDL214C, strain PRR2, hits give low values
[12] = locus YDR052C, strain DBF4, hits give low values
[13] = locus YDR226W, strain ADK1, hits give low values
[14] = locus YDR477W, strain SNF1, hits give low values
[15] = locus YER123W, strain YCK3, hits give low values
[16] = locus YER133W, strain GLC7, hits give low values
[17] = locus YFL009W, strain cdc4, hits give low values
[18] = locus YFL029C, strain CAK1, hits give low values
[19] = locus YFR003C, strain YPI1, hits give low values
[20] = locus YFR019W, strain FAB1, hits give low values
[21] = locus YFR028C, strain CDC14, hits give low values
[22] = locus YGR040W, strain KSS1, hits give low values
[23] = locus YGR052W, strain FMP48, hits give low values
[24] = locus YGR092W, strain DBF2, hits give low values
[25] = locus YHR030C, strain SLT2, hits give low values
[26] = locus YHR079C, strain IRE1, hits give low values
[27] = locus YHR082C, strain KSP1, hits give low values
[28] = locus YHR205W, strain SCH9, hits give low values
[29] = locus YIL147C, strain SLN1, hits give low values
[30] = locus YJL095W, strain BCK1, hits give low values
[31] = locus YJL157C, strain FAR1, hits give low values
[32] = locus YJR016C, strain ILV3, hits give low values
[33] = locus YJR066W, strain TOR1 (second series), hits give low values
[34] = locus YJR066W, strain TOR1, hits give low values
[35] = locus YKL048C, strain ELM1, hits give low values
[36] = locus YKL067W, strain YNK1, hits give low values
[37] = locus YKL101W, strain HSL1, hits give low values
[38] = locus YKL193C, strain SDS22, hits give low values
[39] = locus YKL203C, strain TOR2, hits give low values
[40] = locus YLR113W, strain HOG1, hits give low values
[41] = locus YLR133W, strain CKI1, hits give low values
[42] = locus YLR403W, strain SFP1, hits give low values
[43] = locus YML070W, strain DAK1, hits give low values
[44] = locus YMR001C, strain CDC5, hits give low values
[45] = locus YMR205C, strain PFK2 (second series), hits give low values
[46] = locus YMR277W, strain FCP1, hits give low values
[47] = locus YNL006W, strain LST8, hits give low values
[48] = locus YNL020C, strain ARK1, hits give low values
[49] = locus YNL161W, strain CBK1, hits give low values
[50] = locus YNL183C, strain NPR1, hits give low values
[51] = locus YNL207W, strain RIO2, hits give low values
[52] = locus YNL222W, strain SSU72, hits give low values
[53] = locus YNL307C, strain MCK1 (second series), hits give low values
[54] = locus YOL078W, strain AVO1, hits give low values
[55] = locus YOL136C, strain PFK27, hits give low values
[56] = locus YOR061W, strain CKA2, hits give low values
[57] = locus YOR119C, strain RIO1, hits give low values
[58] = locus YOR231W, strain MKK1, hits give low values
[59] = locus YOR329C, strain SCD5, hits give low values
[60] = locus YPL031C, strain PHO85, hits give low values
[61] = locus YPL153C, strain RAD53, hits give low values
[62] = locus YPL204W, strain HRR25, hits give low values
[63] = locus YPL209C, strain IPL1, hits give low values
[64] = locus YPL256C, strain CLN2, hits give low values
[65] = locus YPR025C, strain CCL1, hits give low values
[66] = locus YPR111W, strain DBF20, hits give low values
[67] = strain NNK1, hits give low values
[68] = strain TSCII, hits give low values
[69] = locus YDR054C, strain cdc34, hits give low values
[70] = locus YJL128C, strain PBS2, hits give low values
[71] = locus YPR106W, strain ISR1, hits give low values

Measured: normalized growth

Cc1ccc2nc3c(nc2c1)-c1ccccc1C3=O
inactive: [1] 0.916 | [2] 0.925 | [3] 0.929 | [4] 0.93 | [5] 0.931 | [6] 0.926 | [7] 0.937 | [9] 0.938 | [10] 0.932 | [13] 0.958 | [17] 0.925 | [18] 0.9 | [19] 0.927 | [21] 0.922 | [29] 0.935 | [32] 0.935 | [38] 0.919 | [44] 0.908 | [46] 0.922 | [47] 0.929 | [49] 0.903 | [51] 0.909 | [52] 0.923 | [54] 0.903 | [59] 0.92 | [63] 0.92 | [65] 0.929 | [66] 0.886
active: [8] 0.716 | [11] 0.247 | [12] 0.861 | [14] 0.279 | [15] 0.217 | [16] 0.339 | [20] 0.281 | [22] 0.3 | [23] 0.255 | [24] 0.15 | [25] 0.208 | [26] 0.209 | [27] 0.261 | [28] 0.391 | [30] 0.227 | [31] 0.21 | [33] 0.259 | [34] 0.225 | [35] 0.309 | [36] 0.235 | [37] 0.264 | [39] 0.275 | [40] 0.288 | [41] 0.224 | [42] 0.181 | [43] 0.243 | [45] 0.261 | [48] 0.196 | [50] 0.259 | [53] 0.199 | [55] 0.226 | [56] 0.205 | [57] 0.29 | [58] 0.246 | [60] 0.278 | [61] 0.265 | [62] 0.263 | [64] 0.277 | [67] 0.8 | [68] 0.874

COc1ccc(OC)c2nc3c(nc12)C(=O)c1ccccc1-3
inactive: [1] 0.97 | [2] 0.969 | [3] 0.974 | [4] 0.974 | [5] 0.974 | [6] 0.968 | [7] 0.984 | [8] 0.953 | [9] 0.972 | [10] 0.972 | [11] 0.997 | [12] 0.971 | [69] 0.957 | [13] 0.979 | [14] 0.971 | [15] 0.942 | [16] 0.988 | [17] 0.978 | [18] 0.969 | [19] 0.974 | [20] 0.974 | [21] 0.981 | [22] 0.973 | [23] 1 | [24] 0.837 | [25] 0.914 | [26] 0.863 | [27] 1.05 | [28] 0.965 | [29] 0.979 | [30] 0.91 | [70] 0.956 | [31] 0.958 | [32] 0.977 | [33] 0.947 | [34] 1 | [35] 0.953 | [36] 0.989 | [37] 0.985 | [38] 0.975 | [39] 1 | [40] 0.899 | [41] 0.967 | [42] 0.932 | [43] 0.979 | [44] 0.971 | [45] 0.996 | [46] 0.976 | [47] 0.973 | [48] 0.94 | [49] 0.958 | [50] 0.99 | [51] 0.971 | [52] 0.974 | [53] 0.945 | [54] 0.975 | [55] 0.958 | [56] 0.938 | [57] 1.05 | [58] 0.902 | [59] 0.966 | [60] 0.935 | [61] 0.929 | [62] 0.94 | [63] 0.96 | [64] 0.902 | [65] 0.979 | [71] 0.98 | [66] 0.968 | [67] 0.98 | [68] 0.968

NNC(=O)c1oc2nc(-c3ccccc3)cc(-c3ccccc3)c2c1N
active: [40] 0.813
inactive: [1] 0.972 | [2] 0.986 | [3] 0.984 | [4] 0.985 | [5] 0.987 | [6] 0.985 | [7] 0.983 | [8] 0.981 | [9] 0.978 | [10] 0.971 | [11] 0.921 | [12] 0.997 | [69] 0.962 | [13] 0.985 | [14] 0.934 | [15] 0.913 | [16] 0.93 | [17] 0.983 | [18] 0.965 | [19] 0.984 | [20] 0.924 | [21] 0.976 | [22] 0.93 | [23] 0.952 | [24] 0.943 | [25] 0.979 | [26] 1.01 | [27] 0.998 | [28] 0.914 | [29] 0.984 | [30] 0.891 | [70] 0.95 | [31] 0.924 | [32] 0.98 | [33] 0.887 | [34] 0.983 | [35] 0.956 | [36] 0.948 | [37] 0.937 | [38] 0.977 | [39] 0.989 | [41] 0.942 | [42] 0.924 | [43] 0.899 | [44] 0.988 | [45] 0.953 | [46] 0.983 | [47] 0.978 | [48] 0.935 | [49] 0.989 | [50] 0.946 | [51] 0.965 | [52] 0.981 | [53] 0.895 | [54] 0.954 | [55] 0.844 | [56] 0.958 | [57] 0.996 | [58] 0.884 | [59] 0.985 | [60] 0.907 | [61] 0.953 | [62] 0.907 | [63] 0.982 | [64] 0.939 | [65] 0.984 | [71] 0.977 | [66] 0.961 | [67] 0.97 | [68] 0.98

COC(=O)[C@H](NC(=O)c1cc(-c2ccccc2)nc2ccccc12)c1ccccc1
inactive: locus YAL013W, strain DEP1, hits give low values 1.02 | locus YAL040C, strain CLN3, hits give low values 1.01 | locus YCL061C, strain MRC1 (second series), hits give low values 0.998 | locus YDR363W, strain ESC2, hits give low values 0.989 | locus YER002W, strain NOP16, hits give low values 1.01 | locus YGR078C, strain PAC10, hits give low values 0.984 | locus YJR075W, strain HOC1, hits give low values 1 | locus YNL128W, strain TEP1, hits give low values 0.996 | locus YNL153C, strain GIM3, hits give low values 1 | locus YNL175C, strain NOP13, hits give low values 1.01 | locus YNL197C, strain WHI3, hits give low values 0.989 | locus YNL224C, strain SQS1, hits give low values 1.02 | locus YNL322C, strain KRE1, hits give low values 0.999 | locus YOR083W, strain WHI5 (second series), hits give low values 1.06 | locus YPL055C, strain LGE1, hits give low values 0.99 | locus YPL241C, strain CIN2, hits give low values 0.999
